The whole screen tested about 290,000 compounds, of which about 2,700 (0.93%) were called active. No rule for the calls is given here. Shown is part of a subset that was picked to be rich in actives.
Biological target: Eukaryotic translation initiation factor 4H (Homo sapiens) (UniProt Q15056)
Test: eIF4H binding inhibition – biochemical, uHTS, fluorescence polarization, translation initiation inhibitor project, primary screen (AID 2012);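 also: calls also rest on retests at 20 µM and on dose response follow-up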
Conditions: eIF4H fluorescence polarization binding assay, stronger effect = higher value

SMILES | inhibition (at 35 µM) | inhibition (confirmation average, at 20 µM) [%]
COc1ccc(N(CC(=O)NCCSCc2cccc(Cl)c2)S(C)(=O)=O)cc1 | -10.9% (inactive) | –
O=C(Cn1cnc2ccccc21)N/N=C/c1ccco1 | 69.8% (inactive) | 2.9
Cc1cc(C(=O)COC(=O)C2CC2)c(C)n1-c1ccc(F)cc1 | 4.9% (active) | 52.5
O=C(Nc1ccc(F)cc1)c1ccc(S(=O)(=O)NCc2cccnc2)cc1 | 10.1% (inactive) | –
CN1CCN(C(=O)c2ccc(NS(=O)(=O)c3ccccc3)cc2)CC1 | -6.4% (inactive) | –
CCCC(=O)C1CCN(Cc2ccccc2)CC1 | 7.7% (active) | 89.5
COC(=O)Cc1ccc(NC(=S)NCc2ccc(Cl)cc2)cc1 | 2% (inactive) | –
Cc1ccc(C(=O)Oc2coc(CSc3nnc(NC(=O)c4cccs4)s3)cc2=O)cc1C | 65.8% (active) | 85.6
O=C(OCc1ccc(-c2ccccc2)cc1)c1cccc(O)c1 | -0.5% (inactive) | –
Fc1cc(F)c2nc(N3CCOCC3)sc2c1 | -7.8% (inactive) | –
CCS(=O)(=O)N1CCC(N2CCN(c3ccccc3)CC2)CC1 | 7.8% (inactive) | –
CCCCc1ccc(NC(=O)NCc2cccnc2)cc1 | -1.5% (inactive) | –
COCCCNC(=O)Cc1ccc(-n2c(C)nc3cccnc32)cc1 | 63.6% (inactive) | 13.7
O=C(CCC(=O)n1ncc2ccccc21)NCc1ccccc1Cl | -5.2% (inactive) | –
CCN(CC)C(=O)C(=O)Nc1cccc(Br)c1 | -3% (inactive) | –
O=C(CNC(=O)c1ccc(Br)o1)NCC1CCCO1 (stereo unspecified) | -11.8% (inactive) | –
COC(=O)c1sccc1NC(=O)c1ccc(Cl)cc1 | -1.7% (inactive) | –
Cc1cc(=O)[nH]c(=S)[nH]1 | 2.4% (inactive) | –
CCCc1ccc(OCCNC(=O)c2ccccc2Br)cc1 | 8.8% (inactive) | –
C/C(=N\NC(=O)CC(C)C)c1c(C(F)(F)F)[nH]n(-c2nc3ccccc3s2)c1=O | -5.6% (inactive) | –
O=C(CCc1nnc2ccc(NCc3ccccc3Cl)nn12)NCC1CCN(C2CCCC2)C1 (stereo unspecified) | 13.5% (inactive) | –

SMILES | inhibition (at 35 µM) | inhibition (confirmation average, at 20 µM) [%]
O=C(/C=C/Sc1ncn[nH]1)c1ccc(Cl)cc1 | 60.7% (active) | 65.7
Cc1ccc(NS(=O)(=O)c2ccc(C(C)(C)C)cc2)cn1 | -2.4% (inactive) | –
COc1ccccc1N1CC(C(=O)Nc2nnc(SCC(=O)NCC3CCCO3)s2)CC1=O (stereo unspecified) | -4% (inactive) | –
S=C(NCCc1ccccc1)N1CCn2cccc2C1c1ccncc1 (stereo unspecified) | 8.3% (inactive) | –
O=C(Nc1ccc(Cl)c(Cl)c1)c1ccccc1NC(=O)C1CC=CCC1C(=O)O (stereo unspecified) | -5.2% (inactive) | –
O=C(NCCCn1ccnc1)/C(=C\c1ccccc1F)NC(=O)c1ccccc1 | -6.4% (inactive) | –
CSc1nc(-c2ccco2)nn1C(=O)CCc1ccccc1 | -7.7% (inactive) | –
CCc1c(C)nc2cc(-c3cccs3)[nH]n2c1=O | 4.5% (inactive) | –
Cc1ccc(C(=O)OC2CCCN(C)C2)cc1 (stereo unspecified) | -3.9% (inactive) | –
NC(=O)c1ccc(Nc2ccc3nonc3c2[N+](=O)[O-])cc1 | -14.2% (inactive) | –
Cc1ccccc1C(=O)N1CCC(C(=O)Oc2ccc(C#N)cc2)CC1 | -15.9% (inactive) | –
CCC(=O)Nc1ccc(C(=O)NNC(=O)c2ccc(Cl)cc2)cc1 | 8% (inactive) | –
Cc1ccc(CNC(=O)CCS(=O)(=O)c2ccc3c(c2)CC(C)N3C(=O)C2CC2)o1 (stereo unspecified) | -4.8% (inactive) | –
NS(=O)(=O)c1ccc(CCNC(=O)Nc2ccc(Cl)cc2)cc1 | -4.8% (inactive) | –
Cc1ccc(NC(=O)C(CC(=O)O)C2CCCO2)c(C)c1 (stereo unspecified) | -7% (inactive) | –
CCOC(=O)C(Cc1ccccc1)NC(=O)CCC(=O)c1ccc(OC)cc1 (stereo unspecified) | -3.3% (inactive) | –
O=S(=O)(Nc1cccc(-n2cnnn2)c1)c1cnc(Cl)c(Cl)c1 | -5.5% (inactive) | –
CN1CCCC(OC(=O)COc2ccc(Br)cc2)C1 (stereo unspecified) | 99.9% (active) | 84.2
Cc1ccc2[nH]c(=O)c(CN(C)S(=O)(=O)c3cccc4nonc34)cc2c1 | -5.4% (inactive) | –
O=C1CCCC2=C1C(c1cccs1)CC(=O)N2c1ccc(F)cc1 (stereo unspecified) | -3.5% (inactive) | –
CCN(CC)S(=O)(=O)c1ccc(-c2cn3ccc(C)cc3n2)cc1 | 1.1% (inactive) | –

SMILES | inhibition (at 35 µM) | inhibition (confirmation average, at 20 µM) [%]
C/C(=C\c1ccco1)C1Nc2cccc3cccc(c23)N1 | 107% (active) | –
COCC(C)n1c(C)cc(C(=O)COc2ccc(C)nc2[N+](=O)[O-])c1C (stereo unspecified) | 70.1% (active) | 70.5
Cc1ccc(OCC(=O)c2cc(C)n(Cc3ccco3)c2C)c([N+](=O)[O-])n1 | 101% (active) | 86.9
COc1ccc(/C=N/NC(=O)c2cccc(C(F)(F)F)c2)cc1 | -2.2% (inactive) | –
O=C(Nc1ccc(Cl)cc1)c1cccc(OC(=S)N2CCOCC2)c1 | -8.8% (inactive) | –
Cn1c(CCNS(=O)(=O)c2ccc(F)cc2)nnc1SCc1cccnc1 | -0.9% (inactive) | –
CCOc1ccc(N(CC(=O)NCC2CCCO2)S(=O)(=O)c2ccc(C)cc2)cc1 (stereo unspecified) | 11.5% (inactive) | –
Cc1nc2c(c(=O)n1Cc1ccco1)c1nc3ccccc3nc1n2Cc1ccccc1 | 68.6% (active) | –
O=C(NCCS(=O)(=O)c1ccc(Br)cc1)c1ccccc1Cl | -7.2% (inactive) | –
Cc1c(OC(C)C(=O)N[C@@H](Cc2ccccc2)C(=O)O)ccc2c3c(c(=O)oc12)CCCC3 (stereo partly specified) | 5.5% (inactive) | –
COc1ccc(C)cc1-n1nnnc1SCC(=O)c1cc(C)n(Cc2ccco2)c1C | 64.8% (active) | –
COc1ccc(N2CCN(C(=S)Nc3ccc(S(N)(=O)=O)cc3)CC2)cc1 | -13.4% (inactive) | –
Cc1cc([N+](=O)[O-])ccc1NC(=O)C1CCCO1 (stereo unspecified) | -1.7% (inactive) | –
Cc1cc(/C=C2\SC(=O)N(C)C2=O)c(C)n1-c1cccc(C(=O)O)c1 | 89.5% (active) | –
Cc1cc(C)c2c(-c3ccc(F)cc3)c(C#N)c(=O)n(C)c2n1 | -1.8% (inactive) | –
c1ccc(CSc2nnc(-c3ccco3)c(-c3ccco3)n2)cc1 | 94.6% (active) | –
O=C(Nc1ccc(S(=O)(=O)Nc2ccccn2)cc1)c1ccccc1 | -9.1% (inactive) | –
C=CCNC(=O)/C=C/c1ccc(C(C)C)cc1 | 3.9% (inactive) | –
CCc1ccc(-c2nc(SCC(=O)NC3CCCC3)n[nH]2)cc1 | 45.6% (inactive) | –
O=C(O)CC(c1ccccc1F)N1Cc2ccccc2C1=O (stereo unspecified) | 0.1% (inactive) | –
COc1ccccc1NC(=O)CSc1nnc(C)n1CC1CCCO1 (stereo unspecified) | -1.3% (inactive) | –

SMILES | inhibition (at 35 µM) | inhibition (confirmation average, at 20 µM) [%]
Cc1nc(NC(=O)c2ccc3c(c2)OCCO3)ccc1Br | -4.6% (inactive) | –
CC(Sc1nc2cc(Cl)ccc2s1)C(=O)Nc1ccc2c(c1)OCO2 (stereo unspecified) | 1.8% (active) | 65.1
COC(=O)CCCC1=CC2=CC(=O)C(C)(OC(=O)c3cccs3)C(=O)C2=CN1CC1CC1 (stereo unspecified) | 45.8% (inactive) | –
Cc1cc(CNC(=O)C2CCC(=O)N(CCc3ccc(Cl)cc3)C2)no1 (stereo unspecified) | -0.4% (inactive) | –
CCOC(=O)C1CCN(Cc2ccc(-c3ccccc3)cc2)CC1 | 3.6% (inactive) | –
COC(=O)c1ccc(C(=O)NC2CC(C)(C)Cc3c2cnn3-c2ccc(F)cc2)nc1 (stereo unspecified) | -3.4% (inactive) | –
CN1CN(C)c2ccc([N+](=O)[O-])c3cccc1c23 | 2.5% (inactive) | –
Cc1ccc(C(=O)Nc2nnc(-c3cccs3)s2)cc1C | -2.7% (inactive) | –
Cc1ccc(Nc2nc(C)cc(C)c2C(N)=O)cc1 | 5.6% (inactive) | –
O=C(N/N=C/c1ccccc1O)C1CCCC1 | -4.4% (inactive) | –
Cn1cccc1/C=N/NC(=O)c1ccc(OC(F)(F)C(F)F)cc1 | 9.7% (active) | 56.1
CC(CC(=O)N1CCN(S(=O)(=O)c2ccccc2)CC1)n1cncn1 (stereo unspecified) | -2.7% (inactive) | –
CCN(CC)C(=O)CSC(Nc1cccc(F)c1)=C(C#N)C#N | 63% (active) | 56.7
O=C(CCCN1C(=O)/C(=C/c2ccco2)SC1=S)Nc1ccccc1 | 77.4% (inactive) | 3.8
CN(C(=O)c1ccno1)c1nnc(-c2cccnc2)s1 | -2.8% (inactive) | –
COc1cccc(CC(=O)Nc2nc(-c3ccc(OC)c(OC)c3)cs2)c1 | 6.8% (inactive) | –
CCc1ccccc1NC(=O)CN(C)C(=O)COc1ccc(C)nc1[N+](=O)[O-] | 1.9% (inactive) | –
COc1ccccc1C(=O)N/C(=C/c1ccco1)C(=O)Nc1ccc(C(=O)O)cc1 | 59.8% (active) | 65.3
Cc1ccc(OCc2cc(C(=O)N(C)CCn3ccnc3C)no2)cc1C | -8.6% (inactive) | –
